Reference: PubChem BioAssay AID720518 (National Center for Advancing Translational Sciences (NCATS), 2013)
Inconclusive results are not listed. The source made the active and inactive calls. Calls follow the shape of the full dose curve.

Assay: qHTS for Inhibitors of Cell Surface uPA Generation: Wild-type Protective Antigen (WT-PrAg) Counterscreen for Cherry-picked Compounds; as to activity (protection): 0% is about no effect
Settings: cells, WT protective antigen toxicity counterscreen; series mostly up to 115 µM; activity (protection): at the top concentration
Potency is read from the fitted curve at half-maximal effect.

Question: For `CCOC(=O)Cc1csc(NC(=O)Nc2cccc(OC)c2)n1`, which “activity (protection)” value is on record?
Answer: The value was 2.04% (inactive).

Question: For `CN(CCO)c1ccc(C(C(=O)c2ccccc2)c2ccc(N(C)CCO)cc2)cc1`, which “activity (protection)” value is on record?
Answer: Its value is -1.8% (inactive).

Question: For `CC/C(=N\Nc1ccccc1[N+](=O)[O-])c1ccc(O)cc1`, which “activity (protection)” value is on record?
Answer: Its value is -1.06% (inactive).

Question: Which “activity (protection)” value does the source give for `CC(=O)c1ccc(N2CCN(C(=S)NCc3ccco3)CC2)cc1` here?
Answer: Its value is -1.46% (inactive).

Question: With `COc1ccc(-c2cccc(-c3cc(=O)oc4cc(OC)c(OC)c(OC)c34)c2)cc1` as the compound, how does the “activity (protection)” value read?
Answer: The value was -1.14% (inactive).

Question: With `O=C(CSc1ccc(Cl)cc1)Nc1ccc(C2SCCS2)cc1` as the compound, how does the “activity (protection)” value read?
Answer: The value was 1.42% (inactive).

Question: For `C[C@H](CO)N1C[C@H](C)[C@@H](CN(C)C(=O)Nc2ccccc2)Oc2c(NS(=O)(=O)c3ccccc3)cccc2C1=O`, which “activity (protection)” value is on record?
Answer: Its value is 1.01% (inactive).

Question: Which “activity (protection)” value does the source give for `Clc1ccc(C2=NN=C3COc4ccccc4N3C2)cc1` here?
Answer: Its value is -1.44% (inactive).

Question: Which “activity (protection)” value does the source give for `CC1CCCCN1C(=O)CSc1nc2ncccc2[nH]1` (centres undefined) here?
Answer: Its value is -1.11% (inactive).

Question: For `Cc1ccc(NC(=O)CC2OC(=O)c3ccccc32)cc1S(=O)(=O)N1CCOCC1` (centres undefined), which “activity (protection)” value is on record?
Answer: The value was -0.507% (inactive).

Question: With `CC(=O)c1ccc(N=C2SCCCN2C(=O)C2CCCCC2)cc1` as the compound, how does the “activity (protection)” value read?
Answer: The value was -1.93% (inactive).

Question: For `CCOc1ccc(CCNC(=O)Cc2ccc(NC3=NC4CS(=O)(=O)CC4S3)cc2)cc1OCC` (centres undefined), which “activity (protection)” value is on record?
Answer: Its value is 2.98% (inactive).

Question: For `Cc1ccccc1C(=O)Nc1ccccc1N1CCCCC1`, which “activity (protection)” value is on record?
Answer: The value was 1.64% (inactive).

Question: For `COc1ccc(CNC(=O)C2CCC(CNS(=O)(=O)c3ccc(C)cc3)CC2)cc1` (centres undefined), which “activity (protection)” value is on record?
Answer: Its value is -1.42% (inactive).

Question: For `COc1cccc(NC(=O)CSc2nc3ncc(Br)cc3[nH]2)c1`, which “activity (protection)” value is on record?
Answer: The value was 0.5% (inactive).

Question: With `COc1ccc(CNC(=O)C2(CC3CC(c4ccccc4)=NO3)CCNCC2)cc1` (centres undefined) as the compound, how does the “activity (protection)” value read?
Answer: Its value is -2.06% (inactive).

Question: With `Brc1ccsc1/C=N/Nc1ccccc1` as the compound, how does the “activity (protection)” value read?
Answer: The value was 3.32% (inactive).

Question: Which “activity (protection)” value does the source give for `COc1ccc(Cc2nnc(NC(=O)Nc3ccc(F)cc3)s2)cc1` here?
Answer: The value was 6.85% (inactive).

Question: With `CCc1cc(CC)c(/C=N/NC(N)=O)c(CC)c1` as the compound, how does the “activity (protection)” value read?
Answer: Its value is -1.8% (inactive).

Question: For `Cc1cccc(N2C(=O)c3cccc(Oc4ccc(Cl)cc4)c3C2=O)c1`, which “activity (protection)” value is on record?
Answer: The value was 0.86% (inactive).

Question: For `O=C1OCC/C1=C\c1ccc(O)cc1`, which “activity (protection)” value is on record?
Answer: The value was -1.6% (inactive).

Question: With `O=c1[nH]c2ccccc2cc1CN(CC1CCCO1)S(=O)(=O)c1ccccc1` (centres undefined) as the compound, how does the “activity (protection)” value read?
Answer: Its value is -0.109% (inactive).

Question: Which “activity (protection)” value does the source give for `COC(=O)/C(C#N)=C/c1c(N2CCN(c3ccccc3)CC2)nc2c(C)cccn2c1=O` here?
Answer: The value was -0.794% (inactive).

Question: Which “activity (protection)” value does the source give for `COc1ccc(C(=O)N[C@H](C(=O)NCc2cccs2)C(C)C)cc1` here?
Answer: Its value is -0.821% (inactive).

Question: With `Cc1ccc(C(=O)COc2cc(O)c3c(=O)cc(-c4ccccc4)oc3c2)cc1` as the compound, how does the “activity (protection)” value read?
Answer: The value was -0.241% (inactive).

Question: Which “activity (protection)” value does the source give for `CCC(C)NC(=O)c1ccc2nc(-c3ccc(OC)c(OC)c3)c(-c3ccc(OC)c(OC)c3)nc2c1` (centres undefined) here?
Answer: The value was -2.18% (inactive).

Question: With `CCOc1cc(C(=S)N2CCOCC2)ccc1OC(=O)c1cccc(C)c1` as the compound, how does the “activity (protection)” value read?
Answer: Its value is -2.03% (inactive).

Question: With `CCCOC(=O)CSC1=C(C#N)C(c2ccccc2Cl)CC(=O)N1` (centres undefined) as the compound, how does the “activity (protection)” value read?
Answer: The value was -1.5% (inactive).

Question: With `O=C(NCc1ccc2c(c1)OCO2)c1ccccn1` as the compound, how does the “activity (protection)” value read?
Answer: Its value is 0.737% (inactive).

Question: With `Cc1ccc(S(=O)(=O)N2CCC(C(=O)OC(C)C(=O)NC3CCCCC3C)CC2)cc1` (centres undefined) as the compound, how does the “activity (protection)” value read?
Answer: The value was 0.942% (inactive).

Question: For `CN1CCN(c2ccc(S(=O)(=O)N3CCOCC3)cc2NC(=O)CSCc2ccccc2)CC1`, which “activity (protection)” value is on record?
Answer: Its value is 0.65% (inactive).

Question: With `N/C(=N/OC(=O)c1ccccc1F)c1nonc1N` as the compound, how does the “activity (protection)” value read?
Answer: The value was -1.6% (inactive).

Question: Which “activity (protection)” value does the source give for `Cc1c(NC(=S)Nc2ccc(Cl)cc2)c(=O)n(-c2ccccc2)n1C` here?
Answer: Its value is -0.304% (inactive).

Question: For `C/C(=N\NC(=O)c1ccccc1)c1c(C)[nH]n(-c2ccccc2)c1=O`, which “activity (protection)” value is on record?
Answer: Its value is -2.28% (inactive).

Question: With `O=C(/C=C/c1cccc(Oc2ccccc2)c1)N1CCOCC1` as the compound, how does the “activity (protection)” value read?
Answer: The value was 0.547% (inactive).

Question: For `CC1=CC(C)(C)N2C(=O)C3(NCCc4c3[nH]c3ccccc43)c3cc(C)cc1c32` (centres undefined), which Potency is on record?
Answer: Its Potency is 2330 nM (active).

Question: Which “activity (protection)” value does the source give for `Cc1nn(C)c(C)c1S(=O)(=O)N1CCC(C(=O)NC2CCCCCC2)CC1` here?
Answer: Its value is -0.489% (inactive).

Question: For `Cc1cc(C)cc(NC(=O)Cc2ccc(NC3=NC4CS(=O)(=O)CC4S3)cc2)c1` (centres undefined), which “activity (protection)” value is on record?
Answer: The value was 0.0867% (inactive).

Question: For `COc1cc(NC(=S)NCCc2ccc(S(N)(=O)=O)cc2)c(OC)cc1Cl`, which “activity (protection)” value is on record?
Answer: The value was 7.74% (inactive).
